# In PubChem BioAssay AID1030 (National Center for Advancing Translational Sciences (NCATS), 2008):
# Hit rate of the full screen: of about 220,000 compounds, about 16,000 (7.3%) were called active. Where a call stands in place of a potency, no number is given. Roughly 25% stayed inconclusive and do not appear here. Calls follow the shape of the dose curve; as a rule, active = well fitted inhibition curve with a large enough effect (not every such curve was filed as active); inconclusive = small, poorly fitted or top-dose-only effect, or another doubt; inactive = no such curve, though single readings can be large or run the other way. The full list was thinned out, with actives kept by preference.
# Target: Aldehyde dehydrogenase 1A1 (Homo sapiens) (UniProt P00352)
# Sequence (P00352 whole entry, looked up): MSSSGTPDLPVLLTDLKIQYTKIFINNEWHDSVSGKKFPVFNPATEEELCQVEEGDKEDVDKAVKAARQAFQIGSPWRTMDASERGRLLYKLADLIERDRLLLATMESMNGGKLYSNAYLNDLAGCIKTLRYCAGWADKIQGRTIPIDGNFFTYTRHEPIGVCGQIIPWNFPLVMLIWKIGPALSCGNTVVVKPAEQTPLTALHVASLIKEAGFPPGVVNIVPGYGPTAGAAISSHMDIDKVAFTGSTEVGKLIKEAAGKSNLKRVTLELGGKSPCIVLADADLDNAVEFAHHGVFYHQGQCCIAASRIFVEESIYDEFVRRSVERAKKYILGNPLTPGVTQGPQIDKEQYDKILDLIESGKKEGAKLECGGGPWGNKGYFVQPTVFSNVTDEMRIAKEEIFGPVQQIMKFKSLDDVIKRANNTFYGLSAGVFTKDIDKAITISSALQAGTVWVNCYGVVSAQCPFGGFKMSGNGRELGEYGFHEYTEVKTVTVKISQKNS
# Assay: qHTS Assay for Inhibitors of Aldehyde Dehydrogenase 1 (ALDH1A1)
# Conditions: Purified ALDH1A1, NADH fluorescence, propionaldehyde substrate; series mostly up to 75.3 µM
# Potency is read from the fitted curve at half-maximal effect.
row,Compound,Potency
1,CCCn1c(N)c(C(=O)CSc2nc3ccccc3c(=O)n2-c2ccc(OC)cc2)c(=O)[nH]c1=O,inactive
2,COc1cc(C(=O)N[C@@H](C)C(=O)NCc2ccco2)cc(OC)c1OC,inactive
3,Cc1nc2sc(C(=O)c3ccccc3)c(N)c2c2c1CCCC2,3.98 µM (active)
4,O=C(Nc1nc(-c2ccc3c(c2)OCO3)cs1)c1ccncc1,inactive
5,Cc1ccc(NC(=S)N(CCN(C)C)Cc2cccs2)cc1C,inactive
6,O=C(c1ccco1)N1CCC2(CC1)CCN(c1ncccn1)CC2,25.1 µM (active)
7,OCCC1CN(Cc2ccc3nsnc3c2)CCN1C1CCCC1 (stereo unspecified),inactive
8,Cc1ccc(S(=O)(=O)NCCSc2ccccc2)cc1[N+](=O)[O-],7.08 µM (active)
9,CCCCC/C=C\CC1OC1CCCCCCCC(=O)O (stereo unspecified),inactive
10,O=C(Cc1ccc2c(c1)CCCC2)Nc1ccccc1Cl,12.6 µM (active)
11,Fc1cc(F)c2nc(N3CCOCC3)sc2c1,inactive
12,Cc1ccc(-n2c(C)cc(C(=O)CSc3nnc4ccccn34)c2C)cc1,inactive
13,c1ccc(CCn2nnnc2CN2CCN(C3CCCC3)CC2)cc1,inactive
14,Cc1ccc2nc(C)cc(N/N=C/c3ccc(F)cc3)c2c1,inactive
15,Cn1cc(CN2CCCC(CO)C2)c(-c2ccc(Oc3ccccc3)cc2)n1 (stereo unspecified),inactive
16,Cn1c(CCC(=O)OCC(=O)NCc2ccccc2Cl)nc(=O)c2ccccc21,inactive
17,O=C(Nc1nnc(SCc2ccc(Cl)cc2Cl)s1)C1COc2ccccc2O1 (stereo unspecified),inactive
18,Cc1ccc(SCC(=O)c2sc(-c3ccccc3)nc2C)cc1,inactive
19,CNC(=S)N/N=C/c1ccc(N2CCOCC2)s1,8.91 µM (active)
20,CCOc1ccc(NC(=O)CN(C)CC(=O)NC(C)c2ccccc2)cc1OCC (stereo unspecified),inactive
21,CC(C)Cc1nc(Cl)c(C#N)c2c1CCC2,inactive
22,CN(C)/C=C1/C(=O)Nc2ccccc21,inactive
23,S=c1[nH]nc(-c2ccccc2)n1/N=C/c1c[nH]c2ccccc12,inactive

row,Compound,Potency
1,Cc1nnnn1/C(=C\c1ccccc1)C(=O)OCC(=O)N1CC2(C)CC1CC(C)(C)C2 (stereo unspecified),4.47 µM (active)
2,O=C(NCc1ccccc1)C1=C[C@@H](c2ccc(C(F)(F)F)cc2)C[C@@H](OCc2ccc(CO)cc2)O1,inactive
3,O=C(Nn1cnc2ccccc2c1=O)c1ccccc1,inactive
4,N/C(=N\OC(=O)c1ccc2c(c1)OCO2)c1ccc(Br)cc1,inactive
5,COC(=O)c1sccc1NC(=O)c1csc2c1CCCC2,22.4 µM (active)
6,O=C(/C=C/c1cccs1)NCc1cccnc1,inactive
7,O=c1c(-c2ccccc2)cnc2n1CCS2,inactive
8,O=C(NCc1ccccc1)C1=C[C@H](C2CC2)C[C@H](OCc2ccc(CO)cc2)O1,inactive
9,Cc1noc(C)c1S(=O)(=O)Nc1cc(C(F)(F)F)ccc1N1CCOCC1,inactive
10,Cc1ccc(C(=O)C(=S)N2CCOCC2)cc1,inactive
11,O=C(CNC(=O)COc1ccccc1)NCCc1ccccn1,inactive
12,Cc1cc(NC(=O)COn2nnc3ccccc32)no1,inactive
13,O=C(c1cccc(F)c1)N1CCN(c2ccc([N+](=O)[O-])c(N3CCCCC3)c2)CC1,8.91 µM (active)
14,CCCCC(NC(=O)c1cccc(Br)c1)C(=O)O (stereo unspecified),inactive
15,COc1ccc2c(c1)CCc1c(C(=O)N3CCCC3)noc1-2,10 µM (active)
16,CC1CCN(Cc2nc(-c3ccc(Cl)cc3)no2)CC1,inactive
17,O=C(CSc1ccccn1)Nc1nc2c(ccc3ccccc32)s1,inactive
18,O=C1C(=O)N(CCN2CCOCC2)C(c2ccccn2)/C1=C(/O)c1ccc(Cl)cc1 (stereo unspecified),12.6 µM (active)
19,OCCC1CN(Cc2cccc(O)c2)CCN1CCc1ccccc1 (stereo unspecified),inactive
20,Cc1cccc2cc(CN(Cc3nnnn3Cc3ccccc3)C3CCCC3)c(=O)[nH]c12,15.8 µM (active)
21,C=CCN(c1ccc(Cl)cc1)S(=O)(=O)c1cccc(C(=O)OCC(=O)N(C)C)c1,inactive
22,CC(C)(C)OC(=O)N/N=C/c1cn(-c2ccccc2)nc1-c1cccnc1,inactive
23,O=C(Nc1ccc(Br)c2cccnc12)c1ccc(Cn2cc([N+](=O)[O-])cn2)o1,inactive

row,Compound,Potency
1,CN(C)NC(=O)C(NC(=O)c1ccc(N)cc1)C12CC3CC(CC(C3)C1)C2 (stereo unspecified),inactive
2,COC(c1ccccc1)c1nnc(CCC(=O)N2CCN(CCOc3ccccc3)CC2)o1 (stereo unspecified),inactive
3,[O-][n+]1onc2c1CCc1[nH]c(-c3ccccc3)nc1-2,inactive
4,COc1cccc(C(=O)Nc2cccnc2)c1OC,inactive
5,Cc1ccc(NNC(=O)c2c(F)cccc2Cl)cc1Cl,inactive
6,O=C1OC(/C=C/c2ccccc2)=NC/1=C/c1ccco1,11.2 µM (active)
7,CCCC(=O)Nc1nnc(-c2ccccc2)o1,inactive
8,NC(=O)C1(N2CCCCC2)CCN(C(=O)c2ccc(C#Cc3ccccc3)o2)CC1,inactive
9,Cn1c(CNc2nc(-c3ccccc3)cs2)nnc1SCC(=O)c1ccccc1,inactive
10,CCOc1ccc(NC(=O)CSc2ncnc3c2sc2ccccc23)cc1,inactive
11,O=C(CSc1nn(-c2ccc(F)cc2)c(=S)s1)NC1CCS(=O)(=O)C1 (stereo unspecified),inactive
12,Cn1sc(=O)c2cc(S(=O)(=O)NC3CC3)ccc21,0.501 µM (active)
13,Cc1ccc(C2C3=C(Nc4[nH]n(-c5ccccc5)c(=O)c42)c2ccccc2C3=O)cc1 (stereo unspecified),11.2 µM (active)
14,O=C(c1ccc(N2CCOCC2)c([N+](=O)[O-])c1)N1CCN(S(=O)(=O)c2cccs2)CC1,inactive
15,CS(=O)(=O)N1CCC(C(=O)N2CCN(c3ccccc3)CC2)CC1,inactive
16,COc1cc(C(=O)N2CCOCC2)cc(OC)c1OC,inactive
17,O=c1c2cc3c(=O)n(CC4CCCO4)c(=O)c3cc2c(=O)n1CC1CCCO1 (stereo unspecified),0.316 µM (active)
18,O=C1CCC/C(=N\NC(=O)NC2CCCCC2)C1,inactive
19,CC(=O)c1c(C)[nH]c(C(=O)OCC(=O)NCCC(C)C)c1C,inactive
20,CC(=O)Nc1sc2c(c1C(c1cccc(F)c1)N1CCN(CCO)CC1)CCCC2 (stereo unspecified),inactive
21,CN1CCN(S(=O)(=O)c2ccc(N3CCN(S(=O)(=O)c4cccs4)CC3)nc2)CC1,inactive
22,COc1ccc(/C(C)=N/Nc2cc(C(F)(F)F)ccc2Cl)c(OC)c1,inactive
23,COC(=O)C(=Nc1ccccc1)/C(C(=O)C(=O)N(C)c1ccccc1)=C(\O)c1ccc(Cl)cc1,25.1 µM (active)

row,Compound,Potency
1,Cn1c(=O)n(CCc2ccccc2)c(=O)c2c1nc1n2CCCN1c1ccccc1,8.91 µM (active)
2,Cc1ccc(OCc2n[nH]c(=S)n2-c2ccc(C)cc2)cc1,inactive
3,CCOc1ccc2nc(NC(=O)CSc3nc4c(c(=O)n(C)c(=O)n4C)n3CC)sc2c1,inactive
4,O=C(Nc1ccccc1C(=O)N1CCCCCC1)c1ccccc1Cl,inactive
5,CSc1ncccc1C(=O)Nc1nc2ccc(F)cc2s1,inactive
6,O=C(CCN1C(=O)C2C3C=CC(C3)C2C1=O)Oc1ccc2ccccc2c1 (stereo unspecified),inactive
7,O=C(Nc1nc(-c2ccc(-c3ccccc3)cc2)cs1)c1cnccn1,inactive
8,COc1ccc(C(=O)CSc2nnc(COc3ccccc3)n2Cc2ccco2)cc1,8.91 µM (active)
9,COc1ccc(C2CC(c3cccs3)=NN2C(=O)CSc2nnc(N)s2)cc1OC (stereo unspecified),inactive
10,CC1=NN(C(=O)c2ccc(Br)cc2)C(O)(c2ccccc2)C1 (stereo unspecified),inactive
11,Cc1nnc(SCC(N)=O)n1CC1CCCO1 (stereo unspecified),inactive
12,Cn1c(=O)n(Cc2ccco2)c(=N)c2c3c(sc21)CCCC3,inactive
13,COc1ccc(-n2c(C)nc3c(cnn3-c3ccccc3)c2=O)cc1,inactive
14,O=C(Cc1c[nH]c2ccccc12)OCCOC(=O)Cc1c[nH]c2ccccc12,17.8 µM (active)
15,C=CCn1c(-c2ccc3[nH]c(C)c(C)c3c2)n[nH]c1=S,12.6 µM (active)
16,O=C(COc1ccc(Cl)cc1[N+](=O)[O-])N1CCCCC1,inactive
17,CC1Cc2cc(/C(O)=C3\C(=O)C(=O)N(CCN4CCOCC4)C3c3ccccc3F)ccc2O1 (stereo unspecified),inactive
18,CCNc1ccc(C(=O)OCC(=O)N2c3ccccc3NC(=O)C2(C)C)cc1[N+](=O)[O-],11.2 µM (active)
19,CS(=O)(=O)c1ccc2nc(NC(=O)CN3CCCCCC3)sc2c1,inactive
20,COC(=O)C(C)C1Sc2ccccc2NC1=O (stereo unspecified),inactive
21,CC(C)=CCN1CCC2(CCc3ccccc32)CC1,inactive
22,CN(C)/C=C(/C(=O)c1ccccc1)S(=O)(=O)c1ccc(Cl)cc1,inactive
23,CC1CC(C)CN(CCC(=O)Nc2ccc3c(c2)CCC3)C1 (stereo unspecified),inactive

row,Compound,Potency
1,C=CCOC(=O)NC(c1ccc(F)c(F)c1)C(C(=O)COC)C(=O)OC (stereo unspecified),inactive
2,COc1ccc(CCCc2nnc(SCc3nc4ccccc4c(=O)[nH]3)n2C)cc1,inactive
3,O=C(NCCN1CCOCC1)Nc1cccc(Cl)c1,inactive
4,CCCCCc1nnc(NC(=O)c2ccc(=O)n(C)n2)s1,inactive
5,COc1ccc(/C=C(\NC(=O)c2ccc(OCC(C)C)cc2)C(=O)OCc2ccco2)cc1,inactive
6,CCOc1cccc(-c2nn3c(-c4ccccn4)nnc3s2)c1,inactive
7,CCCCN(C)CCC(=O)Nc1ccc(Cl)cc1,inactive
8,CCc1ccc(Oc2nc([N+](=O)[O-])nn2C)cc1,inactive
9,Cn1cnnc1Sc1ccc(S(C)(=O)=O)cc1[N+](=O)[O-],inactive
10,Cc1ccc(SC(CC(=O)c2ccc(C(C)(C)C)cc2)C(=O)O)cc1 (stereo unspecified),0.199 µM (active)
11,CC(C)C1=CC2=CC[C@H]3[C@](C)(C(=O)O)CCC[C@]3(C)C2CC1 (stereo partly specified),inactive
12,COc1ccc(C2C(C#N)=C(N)N(c3ncn[nH]3)C3=C2C(=O)CCC3)cc1 (stereo unspecified),inactive
13,CCc1ccc(NC(=O)C(=O)N/N=C(\C)CC(=O)NCCOC)cc1,inactive
14,Cc1cc([N+](=O)[O-])ccc1NC(=O)c1ccc(NC(=O)C(C)C)cc1,inactive
15,Cc1cc(Cl)c(S(=O)(=O)NCC2CCCO2)cc1OCC(N)=O (stereo unspecified),inactive
16,Cc1cc(O)ccc1-c1cnc2ccccc2n1,28.2 µM (active)
17,O=C(COC(=O)Cc1ccc(F)cc1)Nc1cc(S(=O)(=O)N2CCOCC2)ccc1N1CCCC1,inactive
18,CC(CNc1ccc([N+](=O)[O-])c2cccnc12)Nc1c([N+](=O)[O-])cc(C(F)(F)F)cc1[N+](=O)[O-] (stereo unspecified),inactive
19,Clc1ccc(N/N=C/c2cccs2)nn1,inactive
